The values below come from the supplement of paper PMC10681739.

The first assay concerns the target T1, ETS1 (UniProt P14921).
T1 sequence: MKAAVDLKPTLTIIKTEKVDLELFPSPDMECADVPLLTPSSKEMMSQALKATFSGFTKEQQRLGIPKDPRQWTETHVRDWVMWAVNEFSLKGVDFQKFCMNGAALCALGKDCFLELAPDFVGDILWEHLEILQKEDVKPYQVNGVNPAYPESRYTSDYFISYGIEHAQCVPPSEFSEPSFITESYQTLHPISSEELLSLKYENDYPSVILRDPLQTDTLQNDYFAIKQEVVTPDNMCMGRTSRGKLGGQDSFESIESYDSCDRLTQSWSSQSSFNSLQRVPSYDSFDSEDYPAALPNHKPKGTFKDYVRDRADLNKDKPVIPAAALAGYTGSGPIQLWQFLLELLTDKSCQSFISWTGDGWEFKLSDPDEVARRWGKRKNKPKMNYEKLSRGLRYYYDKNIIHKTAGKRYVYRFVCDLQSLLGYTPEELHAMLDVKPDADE
The assay can be described thus: ETS1 binding intensity (PBM fluorescence), ETS1 alone (arbitrary fluorescence units); higher = stronger binding. The following applies: ETS1 concentration 1 nM; RUNX1 concentration 0 nM.
Turning to CAGAGACACCTGCGGAAGCCACAGGGAGGTCACAGA, the ETS1 binding intensity was determined as 495.
Same read-out and setting: in the case of AGGGAAGCGGCGGCGGAAGCCCCGCAGGAGGCCGGC it was 806; in that of TCCAGGATGTGCTGAACCTCCAGAAACCACCGGCTT, 436.
As for GAGGAGGCTGAGGAGGAAGTGCGGTGGCTGTTCTGC, the ETS1 binding intensity came out at 1290.
GCGATACGAGACTTCCTGCGGGCTCGTGACATCAGC: the ETS1 binding intensity amounted to 518.
CCAAAAAGGAAGGAAACCAGAAAGCCACAGAATGGT returned an ETS1 binding intensity of 487.
Sequence CCGCCCTCCACCGAGTTCCGGCCACAGAGCGGGCCC returned an ETS1 binding intensity of 536.
Take AGCACAGGTTCCCAGGAAATGTGGGTTGAACAAGGC: the ETS1 binding intensity came out at 1250.
GCTTTGCAGTTTCCTCTATGGAACACCACACACAGT: the ETS1 binding intensity was found to be 621.
CAAAGCAACCCAAGGGGATGTGGTCACTGGGGTGAG returned an ETS1 binding intensity of 413.
The same measure, in the same setting: with TAAACGTCAGCTTCCTTTGTGGCTTACCCTCCCGCC the figure was 495.
With AATTCCCAGGAAGCACTCGGCAGCCACAAACTGATG, the ETS1 binding intensity worked out at 539.
In turn, ACAGGAAACTAAAATAAGAACAGAAAACCAAGACAG displayed an ETS1 binding intensity of 865.
Take GCTATCGAGCTTCCTGCAGCGGTGGCCACCCGAGCA: the ETS1 binding intensity stood at 482.
The sequence GTAAGTAGGCCAGGAAGTGGTCACTGCAGCATGTGA gave an ETS1 binding intensity of 3740.
For CCATTCCCGGGCTTCCGCGGTGTCCCCACCCCCTAA, the ETS1 binding intensity was 673.
On the same count and under the same terms, in the case of CTGGCCAGCTCCCACGGATGTGGTAGGCAGGCAGCA it was 965; in that of TGAGGAAGTGTAAGTCACAATAAGAAGCCACATATA, 564.
In turn, AGCGGCTCCTTCCGGCGGCGCGGGTTCCCTTCCCTC registered an ETS1 binding intensity of 624.

The target in the next assay is T1, ETS1. The assay can be described thus: ETS1 binding intensity (PBM fluorescence) in presence of RUNX1, normalised to ETS1-only experiment (arbitrary fluorescence units); higher = stronger binding. The following applies: ETS1 concentration 1 nM; RUNX1 concentration 25 nM.
GGGGCCCCGGATGCACTGAGCGGCTGCGGCGCGGCT: the ETS1 binding intensity is 642.
In the case of AGCGGATTCCGGACATAACAATCTACAGCGGTCTTA, the ETS1 binding intensity amounted to 417.
Turning to GCACGTGTTTCCTGGGGCTGCACCACAGCACCACAC, the ETS1 binding intensity worked out at 497.
TGGGGTTTCCTGGGGAGAAACTTAGCCCTACCACAC: the ETS1 binding intensity turned out to be 485.
Consider GGTGCCAAGGGCAGAGGATGTGGTGAGGTGTGGAGG, for which the ETS1 binding intensity is 4410.
Turning to TGGCTGGGCAGGAAGGCCTGTGGCTTACGGTTCCTG, the ETS1 binding intensity came out at 651.
The same measure, in the same setting: with GAGAGCTGAGCGGAAGCTCAGCTGTGGGGCTGGTTG the figure was 1990; with CTGCAGACAGGAGGATGTGGGCTTGCGCGCAAACAG, 745.
Consider AATGTAGGAAATTCCACTGCATAATTTGTGGTAGTG, for which the ETS1 binding intensity was found to be 539.
On the same count and under the same terms, with CATCAAAAACAGAGGAAGCCACAGCAAATTGCTGCC the figure was 418; with GTGGCTTCCTGCCATTGACAATTGCGGGATGGCTTT, 542.
Turning to AGCACGTCCCCCTTCTTCCTCCCGCAGAGGGCCTGC, the ETS1 binding intensity was determined as 461.
On to CGTTATTTCCGGGGCTGGGTTAACGCAGCGGTTCCA, for which the ETS1 binding intensity was determined as 692.
On to TTCATCTACTTCCCGCCACACCCACAGAGAAGCCCA, for which the ETS1 binding intensity is 377.
As to TATCACGTTTCCTGCTGCTGCACCGCGACCTCAGCT, the ETS1 binding intensity was 492.
Same read-out and setting: with CTTGTTATCCTTCCGGAGGCGGTAACTCATGAGAGA the figure was 352; with ACAGCGCCTCTTCCTGCTCTACCACATCTGATGTCC, 352.
The same measure, in the same setting: in the case of ACGGACAGAATTTCCTCCCCCGTCACCACAGCGACC it was 728; in that of GCTACGGGTTCCCCGGATGGAGCCGCAGTCCGGCCG, 715; in that of AACATTACGGAAGTTTCTCTACCCATGCGGTGTCTC, 683.
For TTACTTCTCAGGAAGCGCTGTGGGGCTGGGGTTGCT, the ETS1 binding intensity stood at 513.
CAGAGACACCTGCGGAAGCCACAGGGAGGTCACAGA: the ETS1 binding intensity is 613.
Same read-out and setting: with AGGGAAGCGGCGGCGGAAGCCCCGCAGGAGGCCGGC the figure was 932.
In the case of TCCAGGATGTGCTGAACCTCCAGAAACCACCGGCTT, the ETS1 binding intensity worked out at 684.
GAGGAGGCTGAGGAGGAAGTGCGGTGGCTGTTCTGC: the ETS1 binding intensity came out at 1470.
With GCGATACGAGACTTCCTGCGGGCTCGTGACATCAGC, the ETS1 binding intensity turned out to be 650.
With CCAAAAAGGAAGGAAACCAGAAAGCCACAGAATGGT, the ETS1 binding intensity was found to be 1200.
Take CCGCCCTCCACCGAGTTCCGGCCACAGAGCGGGCCC: the ETS1 binding intensity amounted to 547.
Consider AGCACAGGTTCCCAGGAAATGTGGGTTGAACAAGGC, for which the ETS1 binding intensity amounted to 1250.
The same measure, in the same setting: in the case of GCTTTGCAGTTTCCTCTATGGAACACCACACACAGT it was 499.
As for CAAAGCAACCCAAGGGGATGTGGTCACTGGGGTGAG, the ETS1 binding intensity came out at 1800.
Regarding TAAACGTCAGCTTCCTTTGTGGCTTACCCTCCCGCC, the ETS1 binding intensity was found to be 582.
Take AATTCCCAGGAAGCACTCGGCAGCCACAAACTGATG: the ETS1 binding intensity was determined as 483.
Consider ACAGGAAACTAAAATAAGAACAGAAAACCAAGACAG, for which the ETS1 binding intensity is 852.
Take GCTATCGAGCTTCCTGCAGCGGTGGCCACCCGAGCA: the ETS1 binding intensity was 418.
The same measure, in the same setting: with GTAAGTAGGCCAGGAAGTGGTCACTGCAGCATGTGA the figure was 4960; with CCATTCCCGGGCTTCCGCGGTGTCCCCACCCCCTAA, 652.
Consider CTGGCCAGCTCCCACGGATGTGGTAGGCAGGCAGCA, for which the ETS1 binding intensity turned out to be 1430.
On the same count and under the same terms, in the case of TGAGGAAGTGTAAGTCACAATAAGAAGCCACATATA it was 519; in that of AGCGGCTCCTTCCGGCGGCGCGGGTTCCCTTCCCTC, 581.
